Experiment [1] concerns the target Calcium/calmodulin-dependent protein kinase type II subunit alpha (Homo sapiens) (UniProt Q9UQM7). The settings on record: at 1 µM.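 Also: reported value is a mean percent inhibition of CAMK2A.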
The target of experiment [2] is Calcium/calmodulin-dependent protein kinase type II subunit delta (Homo sapiens) (UniProt Q13557). The settings on record: at 0.1 µM.
Experiment [3] shares this target. To be noted: at 1 µM.
Experiment [4] deals with T1, Calcium/calmodulin-dependent protein kinase type IV (Homo sapiens) (UniProt Q16566).
T1 sequence (whole entry): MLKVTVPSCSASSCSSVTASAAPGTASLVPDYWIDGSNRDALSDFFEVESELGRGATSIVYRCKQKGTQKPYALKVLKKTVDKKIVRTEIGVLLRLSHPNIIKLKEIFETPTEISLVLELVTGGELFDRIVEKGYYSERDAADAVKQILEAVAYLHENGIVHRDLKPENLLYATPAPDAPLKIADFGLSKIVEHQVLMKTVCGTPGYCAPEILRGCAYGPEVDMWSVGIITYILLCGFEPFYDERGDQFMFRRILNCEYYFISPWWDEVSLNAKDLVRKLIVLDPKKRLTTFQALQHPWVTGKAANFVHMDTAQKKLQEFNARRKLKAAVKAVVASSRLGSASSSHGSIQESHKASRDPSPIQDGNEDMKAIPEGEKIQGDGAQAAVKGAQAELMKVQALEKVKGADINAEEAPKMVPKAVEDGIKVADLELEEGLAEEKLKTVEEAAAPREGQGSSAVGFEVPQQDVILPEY
The settings on record: at 0.1 µM.

The target of experiment [5] is T1, Calcium/calmodulin-dependent protein kinase type IV (Homo sapiens). The settings on record: at 1 µM.
For experiment [6], the target named is T2, Serine/threonine-protein kinase Chk1 (Homo sapiens) (UniProt O14757).
T2 sequence (whole entry): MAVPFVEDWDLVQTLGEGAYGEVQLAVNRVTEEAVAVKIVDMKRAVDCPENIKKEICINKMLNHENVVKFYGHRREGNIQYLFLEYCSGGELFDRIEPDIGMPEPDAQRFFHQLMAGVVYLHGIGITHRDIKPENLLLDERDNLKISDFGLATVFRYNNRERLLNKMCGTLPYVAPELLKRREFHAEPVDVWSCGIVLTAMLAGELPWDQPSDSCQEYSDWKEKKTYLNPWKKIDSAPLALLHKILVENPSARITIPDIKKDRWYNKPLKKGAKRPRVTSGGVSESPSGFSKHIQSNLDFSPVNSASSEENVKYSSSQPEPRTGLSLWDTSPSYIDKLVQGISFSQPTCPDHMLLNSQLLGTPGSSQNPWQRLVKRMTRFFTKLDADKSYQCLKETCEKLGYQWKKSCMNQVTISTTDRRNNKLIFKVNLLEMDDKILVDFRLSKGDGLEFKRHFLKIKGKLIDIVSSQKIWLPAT
To be noted: at 0.1 µM.

In experiment [7] the target is T2, Serine/threonine-protein kinase Chk1 (Homo sapiens). To be noted: at 1 µM.
Experiment [8] deals with Serine/threonine-protein kinase Chk2 (Homo sapiens) (UniProt O96017). The settings on record: at 0.1 µM.
The target is the same in experiment [9]. The settings on record: at 1 µM.
In experiment [10] the target is Death-associated protein kinase 1 (Homo sapiens) (UniProt P53355). To be noted: at 0.1 µM.
Experiment [11] shares this target. To be noted: at 1 µM.
Experiment [12] deals with T3, Serine/threonine-protein kinase DCLK2 (Homo sapiens) (UniProt Q8N568).
T3 sequence (whole entry): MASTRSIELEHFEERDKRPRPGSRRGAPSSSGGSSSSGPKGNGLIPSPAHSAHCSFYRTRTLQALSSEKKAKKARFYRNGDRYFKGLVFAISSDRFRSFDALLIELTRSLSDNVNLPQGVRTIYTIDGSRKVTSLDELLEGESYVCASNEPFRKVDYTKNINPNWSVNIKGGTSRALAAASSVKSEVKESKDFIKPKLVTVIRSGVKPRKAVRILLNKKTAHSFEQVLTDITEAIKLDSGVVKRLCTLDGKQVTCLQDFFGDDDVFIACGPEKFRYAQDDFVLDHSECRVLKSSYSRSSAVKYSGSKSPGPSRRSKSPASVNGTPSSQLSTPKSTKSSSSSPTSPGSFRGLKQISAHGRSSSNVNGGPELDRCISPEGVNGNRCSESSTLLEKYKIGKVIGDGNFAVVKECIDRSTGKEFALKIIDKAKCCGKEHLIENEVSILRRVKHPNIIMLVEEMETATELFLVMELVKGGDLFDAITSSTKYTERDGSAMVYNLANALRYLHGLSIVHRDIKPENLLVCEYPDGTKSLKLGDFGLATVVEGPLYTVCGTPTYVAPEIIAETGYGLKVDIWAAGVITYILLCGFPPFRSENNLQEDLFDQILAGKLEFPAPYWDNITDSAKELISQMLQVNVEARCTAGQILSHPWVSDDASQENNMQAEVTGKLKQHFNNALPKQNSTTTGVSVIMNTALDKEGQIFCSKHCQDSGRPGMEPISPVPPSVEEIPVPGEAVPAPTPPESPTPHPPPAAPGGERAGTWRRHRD
To be noted: at 0.1 µM.

The target of experiment [13] is T3, Serine/threonine-protein kinase DCLK2 (Homo sapiens). To be noted: at 1 µM.
The target of experiment [14] is MAP kinase-activated protein kinase 2 (Homo sapiens) (UniProt P49137). The settings on record: at 0.1 µM.
For experiment [15] the target is unchanged. The settings on record: at 1 µM.
Experiment [16] concerns the target MAP kinase-activated protein kinase 3 (Homo sapiens) (UniProt Q16644). The settings on record: at 0.1 µM.
The target is the same in experiment [17]. The settings on record: at 1 µM.
Experiment [18] deals with Serine/threonine-protein kinase MARK1 (Homo sapiens) (UniProt Q9P0L2). To be noted: at 0.1 µM.
The target is the same in experiment [19]. To be noted: at 1 µM.
The target in experiment [20] is MAP/microtubule affinity-regulating kinase 3 (Homo sapiens) (UniProt P27448). The settings on record: at 0.1 µM.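 Also: mean percent inhibition of MARK3 kinase activity, measured within the GSK PKIS screening panel.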
MAP/microtubule affinity-regulating kinase 3 (Homo sapiens), sequence (P27448 whole entry, looked up): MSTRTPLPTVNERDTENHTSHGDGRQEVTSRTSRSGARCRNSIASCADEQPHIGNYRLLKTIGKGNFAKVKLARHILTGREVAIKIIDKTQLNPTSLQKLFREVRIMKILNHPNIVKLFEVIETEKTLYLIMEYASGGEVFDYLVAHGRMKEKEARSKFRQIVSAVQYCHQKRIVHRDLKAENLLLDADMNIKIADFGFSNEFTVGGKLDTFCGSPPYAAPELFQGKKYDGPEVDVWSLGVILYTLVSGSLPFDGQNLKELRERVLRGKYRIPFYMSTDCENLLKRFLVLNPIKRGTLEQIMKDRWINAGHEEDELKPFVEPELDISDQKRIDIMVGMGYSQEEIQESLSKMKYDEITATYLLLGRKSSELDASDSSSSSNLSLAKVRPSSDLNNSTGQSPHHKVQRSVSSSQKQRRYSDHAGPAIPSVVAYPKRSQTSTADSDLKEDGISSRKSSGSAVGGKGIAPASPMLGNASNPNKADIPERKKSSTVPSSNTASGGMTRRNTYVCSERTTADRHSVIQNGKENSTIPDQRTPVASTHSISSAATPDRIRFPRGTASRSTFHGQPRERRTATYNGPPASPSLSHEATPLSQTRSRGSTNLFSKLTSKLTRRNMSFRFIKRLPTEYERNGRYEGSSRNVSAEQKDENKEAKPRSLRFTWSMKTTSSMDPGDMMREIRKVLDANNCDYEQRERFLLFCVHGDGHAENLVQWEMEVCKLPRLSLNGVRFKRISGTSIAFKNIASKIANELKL

MAP kinase-activated protein kinase 3 (Homo sapiens), sequence (Q16644 whole entry, looked up): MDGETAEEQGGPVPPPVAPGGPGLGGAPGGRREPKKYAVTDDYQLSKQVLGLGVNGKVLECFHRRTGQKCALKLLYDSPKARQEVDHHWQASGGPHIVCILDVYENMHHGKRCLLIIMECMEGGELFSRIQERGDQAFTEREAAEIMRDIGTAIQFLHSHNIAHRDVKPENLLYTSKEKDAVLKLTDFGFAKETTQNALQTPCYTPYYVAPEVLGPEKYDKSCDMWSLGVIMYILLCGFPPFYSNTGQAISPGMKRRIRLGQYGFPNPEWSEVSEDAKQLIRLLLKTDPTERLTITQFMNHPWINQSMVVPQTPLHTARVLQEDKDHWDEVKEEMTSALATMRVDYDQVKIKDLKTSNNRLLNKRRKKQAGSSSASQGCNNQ
Calcium/calmodulin-dependent protein kinase type II subunit alpha (Homo sapiens), sequence (Q9UQM7 whole entry): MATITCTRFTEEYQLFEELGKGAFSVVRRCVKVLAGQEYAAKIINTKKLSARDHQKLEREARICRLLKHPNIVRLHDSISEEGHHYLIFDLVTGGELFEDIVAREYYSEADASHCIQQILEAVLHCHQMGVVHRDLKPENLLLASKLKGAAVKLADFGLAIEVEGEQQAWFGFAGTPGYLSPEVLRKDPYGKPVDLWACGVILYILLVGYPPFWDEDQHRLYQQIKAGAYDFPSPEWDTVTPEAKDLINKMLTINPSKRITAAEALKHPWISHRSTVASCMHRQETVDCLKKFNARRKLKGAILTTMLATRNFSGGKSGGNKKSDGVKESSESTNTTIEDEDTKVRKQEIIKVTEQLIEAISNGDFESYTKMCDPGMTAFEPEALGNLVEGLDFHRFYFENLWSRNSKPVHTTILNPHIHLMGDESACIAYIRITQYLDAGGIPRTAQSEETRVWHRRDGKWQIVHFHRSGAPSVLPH
Serine/threonine-protein kinase MARK1 (Homo sapiens), sequence (Q9P0L2 whole entry, looked up): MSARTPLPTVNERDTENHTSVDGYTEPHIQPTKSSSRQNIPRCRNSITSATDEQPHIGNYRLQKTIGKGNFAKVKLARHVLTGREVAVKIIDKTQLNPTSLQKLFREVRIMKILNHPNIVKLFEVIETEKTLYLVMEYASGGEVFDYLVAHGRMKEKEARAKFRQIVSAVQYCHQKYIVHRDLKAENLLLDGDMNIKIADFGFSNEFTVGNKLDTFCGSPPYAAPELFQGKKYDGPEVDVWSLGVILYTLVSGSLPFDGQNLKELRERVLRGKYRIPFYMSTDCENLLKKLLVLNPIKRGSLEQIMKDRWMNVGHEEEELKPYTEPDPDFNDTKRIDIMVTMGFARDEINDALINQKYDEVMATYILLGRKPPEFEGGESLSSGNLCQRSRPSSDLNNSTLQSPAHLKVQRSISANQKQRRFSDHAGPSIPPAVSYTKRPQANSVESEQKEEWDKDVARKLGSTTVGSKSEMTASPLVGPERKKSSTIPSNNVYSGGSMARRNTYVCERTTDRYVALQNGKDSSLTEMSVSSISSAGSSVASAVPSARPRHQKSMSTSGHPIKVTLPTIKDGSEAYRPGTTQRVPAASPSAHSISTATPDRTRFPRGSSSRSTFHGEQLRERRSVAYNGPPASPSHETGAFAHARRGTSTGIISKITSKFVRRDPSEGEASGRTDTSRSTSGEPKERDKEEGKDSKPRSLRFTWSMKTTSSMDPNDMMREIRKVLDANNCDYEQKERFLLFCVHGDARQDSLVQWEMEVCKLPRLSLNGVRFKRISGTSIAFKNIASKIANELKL
Calcium/calmodulin-dependent protein kinase type II subunit delta (Homo sapiens), sequence (Q13557 whole entry): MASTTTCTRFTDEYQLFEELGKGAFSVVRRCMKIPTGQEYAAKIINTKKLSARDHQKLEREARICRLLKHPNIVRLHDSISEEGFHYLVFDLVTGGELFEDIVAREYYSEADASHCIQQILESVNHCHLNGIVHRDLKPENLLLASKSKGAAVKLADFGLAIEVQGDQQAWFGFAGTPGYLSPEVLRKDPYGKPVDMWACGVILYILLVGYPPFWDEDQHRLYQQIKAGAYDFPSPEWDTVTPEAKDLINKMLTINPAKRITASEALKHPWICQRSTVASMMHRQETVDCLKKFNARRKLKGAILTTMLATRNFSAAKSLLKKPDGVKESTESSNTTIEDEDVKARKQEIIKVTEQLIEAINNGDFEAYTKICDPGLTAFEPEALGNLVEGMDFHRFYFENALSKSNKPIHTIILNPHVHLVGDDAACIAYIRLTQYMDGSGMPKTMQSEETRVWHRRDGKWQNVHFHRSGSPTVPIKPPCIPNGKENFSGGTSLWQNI
Serine/threonine-protein kinase Chk2 (Homo sapiens), sequence (O96017 whole entry): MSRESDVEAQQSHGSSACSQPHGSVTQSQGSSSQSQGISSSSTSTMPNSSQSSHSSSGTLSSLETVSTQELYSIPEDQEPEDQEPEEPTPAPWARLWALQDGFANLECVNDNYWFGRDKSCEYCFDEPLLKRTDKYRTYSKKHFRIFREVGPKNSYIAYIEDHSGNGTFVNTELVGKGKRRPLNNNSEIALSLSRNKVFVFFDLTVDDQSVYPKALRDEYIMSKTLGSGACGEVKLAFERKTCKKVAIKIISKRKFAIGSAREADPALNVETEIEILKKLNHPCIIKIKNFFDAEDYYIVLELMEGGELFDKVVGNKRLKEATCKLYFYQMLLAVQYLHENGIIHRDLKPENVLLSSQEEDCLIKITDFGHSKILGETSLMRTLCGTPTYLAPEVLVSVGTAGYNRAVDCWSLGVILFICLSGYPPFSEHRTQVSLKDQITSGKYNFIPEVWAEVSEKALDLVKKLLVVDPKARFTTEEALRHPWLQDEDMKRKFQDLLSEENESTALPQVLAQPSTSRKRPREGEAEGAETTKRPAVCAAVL
Death-associated protein kinase 1 (Homo sapiens), sequence (P53355 whole entry, looked up): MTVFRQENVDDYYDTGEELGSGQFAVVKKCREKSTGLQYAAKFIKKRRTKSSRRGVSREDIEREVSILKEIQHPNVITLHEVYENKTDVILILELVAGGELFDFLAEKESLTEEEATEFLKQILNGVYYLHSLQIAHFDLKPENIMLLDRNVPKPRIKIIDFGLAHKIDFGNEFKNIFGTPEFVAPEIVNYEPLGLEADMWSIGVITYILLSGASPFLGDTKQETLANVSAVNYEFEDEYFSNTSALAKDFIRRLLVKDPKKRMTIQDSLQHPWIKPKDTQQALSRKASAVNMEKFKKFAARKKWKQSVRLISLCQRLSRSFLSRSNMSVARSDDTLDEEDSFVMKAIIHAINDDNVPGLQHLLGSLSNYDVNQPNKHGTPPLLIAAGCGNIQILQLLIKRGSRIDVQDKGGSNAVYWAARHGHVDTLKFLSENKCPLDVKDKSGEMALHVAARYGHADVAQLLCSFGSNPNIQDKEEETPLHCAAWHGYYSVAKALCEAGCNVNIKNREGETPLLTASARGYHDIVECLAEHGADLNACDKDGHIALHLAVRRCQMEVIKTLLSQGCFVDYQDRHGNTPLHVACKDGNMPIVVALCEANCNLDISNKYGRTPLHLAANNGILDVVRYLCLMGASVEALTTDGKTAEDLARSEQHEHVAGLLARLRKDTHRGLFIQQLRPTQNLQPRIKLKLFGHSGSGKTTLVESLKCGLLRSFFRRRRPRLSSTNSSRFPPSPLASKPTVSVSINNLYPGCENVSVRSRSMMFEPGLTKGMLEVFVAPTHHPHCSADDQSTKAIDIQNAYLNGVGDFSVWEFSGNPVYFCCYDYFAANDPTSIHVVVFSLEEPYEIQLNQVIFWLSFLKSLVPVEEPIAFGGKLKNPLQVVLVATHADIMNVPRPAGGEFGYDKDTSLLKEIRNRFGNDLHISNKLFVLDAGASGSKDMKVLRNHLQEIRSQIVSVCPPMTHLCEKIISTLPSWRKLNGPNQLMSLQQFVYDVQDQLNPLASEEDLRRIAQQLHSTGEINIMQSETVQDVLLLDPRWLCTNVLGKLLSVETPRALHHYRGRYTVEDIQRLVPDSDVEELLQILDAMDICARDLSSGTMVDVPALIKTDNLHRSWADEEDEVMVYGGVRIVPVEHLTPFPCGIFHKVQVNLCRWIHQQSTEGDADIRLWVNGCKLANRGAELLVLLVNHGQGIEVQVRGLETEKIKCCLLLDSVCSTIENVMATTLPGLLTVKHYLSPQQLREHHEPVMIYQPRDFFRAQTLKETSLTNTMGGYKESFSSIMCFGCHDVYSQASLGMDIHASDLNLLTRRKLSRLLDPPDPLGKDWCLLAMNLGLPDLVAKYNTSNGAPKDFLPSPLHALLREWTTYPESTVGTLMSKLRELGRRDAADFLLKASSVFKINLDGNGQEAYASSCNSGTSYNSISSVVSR

One may read the inhibition as the drop in the measured response relative to a control, in per cent. Consider `CCn1c(-c2nonc2N)nc2c(C#CC(C)(C)O)nc(OC[C@H](N)c3ccccc3)cc21`, for which the inhibition is 6.26% in [1]; 4.52% in experiment [2]; 8.64% in [3]; -0.61% in [4]; 4.09% in experiment [5]; 2.81% in [6]. Moreover, the inhibition in experiment [7] is 9.89%; in [8], 4.7%; in experiment [9], 11.3%; in experiment [10] it was 2.88%; in experiment [11], 4.82%; in experiment [12], -2.25%. The inhibition was 1.52% in experiment [13]; 0.63% in [14]; 2.99% in experiment [15]; 1.45% in [16]; 2.95% in experiment [17]; 2.28% in experiment [18]. The inhibition in experiment [19] was 27.3%; in experiment [20], 4.68%.
Turning to `CNC(=O)c1cncc(/C=C/c2ccccc2Cl)c1`, the inhibition was 1.63% in experiment [1]; -0.13% in [2]; -0.98% in [3]; -3.66% in [4]; -4.17% in experiment [5]; 1.43% in [6]. For the same molecule, the inhibition was 3.35% in experiment [7]; -0.6% in experiment [8]; 1.77% in experiment [9]; 2.15% in experiment [10]; 1.77% in [11]; 0.59% in [12]. The inhibition was -3.35% in experiment [13]; 0.55% in [14]; 1.05% in experiment [15]; 0.66% in experiment [16]; -0.89% in [17]; 1.46% in [18]. In addition, the values for the inhibition in [19] and in [20] were 5.24% and 1.01%, respectively.
For the molecule `CNC(=O)c1cccc(C#Cc2cncnc2Nc2ccc(OCc3cccc(F)c3)c(Cl)c2)c1`, the inhibition in [1] is 1.97%; in experiment [2] it was 0.91%; in experiment [3] it was 1.19%; in experiment [4], -0.97%; in experiment [5], -3.36%; in experiment [6], -1.85%. Further, the inhibition in experiment [7] was -0.79%; in experiment [8] it was 0.62%; in experiment [9], 2.35%; in [10] it was -1.4%; in [11] it was -1.89%; in [12], -9.58%. In addition, the inhibition in experiment [13] is -6.14%; in experiment [14], 1.01%; in experiment [15], 0.58%; in [16], 1.88%; in experiment [17], 1.66%; in experiment [18], -0.72%. The inhibition in [19] is 1.6%; in experiment [20], 1.07%.
With `CC(C)(CO)CNC(=O)c1ccc2c(c1)/C(=N/Nc1ccc(S(N)(=O)=O)cc1)C(=O)N2`, the inhibition was 4.28% in [1]; 0.61% in experiment [2]; 12.2% in experiment [3]; 0.55% in experiment [4]; -0.51% in experiment [5]; 0.39% in experiment [6]. The inhibition in [7] was -3.69%; in experiment [8], -0.89%; in experiment [9] it was 5.93%; in experiment [10], -0.17%; in experiment [11] it was 0.07%; in experiment [12], 0.04%. Further, the inhibition was 1.76% in experiment [13]; -0.45% in [14]; -1.03% in [15]; 2.49% in experiment [16]; 2.07% in [17]; 10.3% in experiment [18]. The inhibition came to 52.5% in experiment [19] and 5.88% in experiment [20].
In the case of `CC(=O)Nc1cccc(C#Cc2cncnc2Nc2ccc(OCc3cccc(F)c3)c(Cl)c2)c1`, the inhibition is 4.52% in experiment [1]; 4.28% in experiment [2]; 3.37% in experiment [3]; 1.57% in experiment [4]; 3.24% in experiment [5]; -1.89% in experiment [6]. Further, the inhibition in experiment [7] is -3.6%; in experiment [8], -2.67%; in experiment [9], -1.77%; in [10], -6.34%; in [11], -5.4%; in experiment [12] it was 2.03%. Further, the inhibition is -0.73% in experiment [13]; -2.08% in experiment [14]; -2.08% in experiment [15]; -4.18% in [16]; -2.89% in experiment [17]; 1.42% in experiment [18]. For the same molecule, the figures for the inhibition in experiment [19] and in [20] were 0.83% and 3.81%, respectively.
With `Cc1cccc2c1NC(=O)/C2=N\Nc1ccc(S(N)(=O)=O)cc1`, the inhibition in experiment [1] is 3.33%; in experiment [2] it was 3.36%; in experiment [3] it was 3.56%; in [4] it was 0.62%; in experiment [5], 1.1%; in [6], 0.95%. In addition, the inhibition in experiment [7] was 5.04%; in experiment [8], 1.68%; in experiment [9], 2.64%; in [10], 3.69%; in experiment [11] it was 4.75%; in experiment [12], 0.74%. For the same molecule, the inhibition in [13] was 2.14%; in experiment [14] it was 1.37%; in [15], 1.1%; in experiment [16], 2.44%; in [17], 2.04%; in experiment [18], 1.81%. For the same molecule, the inhibition in [19] stood at 3.2%; in [20], 2.64%.

The values above are taken from ChEMBL document CHEMBL1961873, “Compounds: GSK PKIS; Assays: Nanosyn kinase panel” (2012).
